B2AR ag: activates human beta-2 adrenergic receptor causing internalization. Am2.2-beta2AR cells, FAP receptor internalization, flow cytometry. P07550. actives 0.43% (n = 340,000). response, % (no concentration beside the values);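 active means response above a set limit, near 3 SD of response in nonfluorescent compounds, cut at about 42% in these data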
NTR1 ag: agonists of human neurotensin receptor NTR1 | activation, % at 20 µM | NTR1-U2OS beta-arrestin-GFP spot imaging, agonist mode | AID 493036 | actives 0.17% (n = 330,000);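 active means activation at or above 40% of the spot to cytoplasm intensity ratio, with at least 20 cells analyzed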;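 further: 0% = DMSO without peptide and 100% = 100 nM NTR1 peptide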
ABHD5-PLIN5 inh: inhibitors of human ABHD5-perilipin-5 interaction; Q00G26+Q8WTS1; inhibition, % at 4 µM; Split G. princeps luciferase complementation, luminescence, 4 h; actives 0.78% (n = 360,000);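 active means inhibition above the mean inhibition across every tested compound plus 3 SD, cut at about 22% in these data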;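 further: 0% = DMSO only wells and the 100% control is not disclosed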
TLR4 MyD88 comp: blocks binding of human TLR4 to MyD88. HeLa CL3-4 TLR4/MyD88 BLA complementation, FRET ratio. AID 861. actives 0.18% (n = 200,000). O00206+Q99836. inhibition, % at 8.4 µM; in the data active means inhibition above about 25%;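 further: 0% = vehicle and 100% = reference inhibitor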
Target sequence (O00206 whole entry, looked up): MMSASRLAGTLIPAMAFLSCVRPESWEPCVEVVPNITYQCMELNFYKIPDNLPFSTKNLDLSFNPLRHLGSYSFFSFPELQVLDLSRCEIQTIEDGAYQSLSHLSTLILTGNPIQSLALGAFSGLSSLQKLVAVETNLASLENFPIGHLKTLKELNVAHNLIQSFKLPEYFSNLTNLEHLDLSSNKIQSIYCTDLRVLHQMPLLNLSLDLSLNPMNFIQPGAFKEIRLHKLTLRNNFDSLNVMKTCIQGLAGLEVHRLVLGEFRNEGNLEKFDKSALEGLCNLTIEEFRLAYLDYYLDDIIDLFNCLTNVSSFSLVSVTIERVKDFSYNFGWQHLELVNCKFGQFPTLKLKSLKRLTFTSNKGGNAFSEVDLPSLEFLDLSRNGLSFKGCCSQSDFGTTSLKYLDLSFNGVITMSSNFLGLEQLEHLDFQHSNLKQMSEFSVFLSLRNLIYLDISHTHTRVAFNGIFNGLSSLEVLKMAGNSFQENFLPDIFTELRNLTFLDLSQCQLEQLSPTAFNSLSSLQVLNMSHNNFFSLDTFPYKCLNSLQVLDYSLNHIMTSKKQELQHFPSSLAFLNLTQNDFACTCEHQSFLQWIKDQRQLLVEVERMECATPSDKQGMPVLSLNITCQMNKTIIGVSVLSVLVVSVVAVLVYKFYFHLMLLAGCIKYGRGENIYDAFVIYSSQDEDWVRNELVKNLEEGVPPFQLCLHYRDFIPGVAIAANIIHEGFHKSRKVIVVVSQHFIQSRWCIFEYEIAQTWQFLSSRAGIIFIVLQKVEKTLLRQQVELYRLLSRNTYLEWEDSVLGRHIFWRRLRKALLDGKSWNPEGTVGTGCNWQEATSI
Target sequence (Q99836 whole entry, looked up): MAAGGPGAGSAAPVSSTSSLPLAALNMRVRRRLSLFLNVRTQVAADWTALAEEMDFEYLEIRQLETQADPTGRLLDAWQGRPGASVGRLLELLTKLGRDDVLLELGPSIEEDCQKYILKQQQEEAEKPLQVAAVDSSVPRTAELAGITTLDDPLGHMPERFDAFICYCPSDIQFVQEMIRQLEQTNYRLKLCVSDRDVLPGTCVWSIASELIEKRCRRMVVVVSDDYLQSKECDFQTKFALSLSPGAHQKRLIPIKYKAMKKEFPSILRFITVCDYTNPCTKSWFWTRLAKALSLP
TLR9-MyD88 inh: inhibitors of human TLR9-MyD88 binding; actives 0.21% (n = 340,000); CHO BLA complementation TLR9-MyD88, CCF4 FRET ratio; AID 504734; inhibition, % at 4.98 µM; Q9NR96+Q99836;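 active means inhibition above the mean over all tested compounds plus 3 SD, cut at about 21% in these data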;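 further: 0% = DMSO only wells and 100% = clavulanate BLA inhibitor control wells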
NOD2-RIPK2 inh: inhibitors of human NOD2-RIPK2 interaction; inhibition, % at 4.98 µM; CHO BLA complementation NOD2-RIPK2, CCF4 ratio; O43353; AID 624267; actives 0.38% (n = 360,000); in the data active means inhibition above about 21%;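 further: 0% = vehicle only and 100% = reference blocker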
TLR4 MyD88 cnf: TLR4-MyD88 interaction inhibition confirmed; actives 50% (n = 350); inhibition, % at 8.4 µM; HeLa CL3-4 BLA complementation, CCF4 FRET ratio; shares compounds with TLR4 MyD88 comp;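 active means mean inhibition across three repeat runs above about 25% carried over from the earlier screen, limit read from the data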;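 further: plate controls were DMSO only for no effect and clavulanic acid blocking BLA at full dose for full effect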
BLA inh HeLa: inhibits beta-lactamase activity, counter-screen to TLR4-MyD88 binding inhibitors | inhibition, % at 8.4 µM | HeLa BLA reporter, CCF4 FRET ratio | actives 63% (n = 350) | shares compounds with TLR4 MyD88 comp;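 active means mean inhibition over three repeats above about 26% taken from the earlier screen, limit read from the data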;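 further: HeLa cells stably expressing beta-lactamase reporter as counterscreen for TLR4-MyD88 inhibitors; 0% = DMSO and 100% = clavulanic acid full inhibition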
TLR9-MyD88 conf: confirmation of human TLR9-MyD88 binding inhibitors; shares compounds with TLR9-MyD88 inh; CHO TLR9/MyD88 BLA complementation, CCF4 FRET ratio; inhibition, % at 4.98 µM; actives 51% (n = 680); AID 540250;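 active means mean inhibition across three repeats above about 21% taken from the earlier screen, limit read from the data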;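 further: blue over green emission ratio reports constitutive TLR9 MyD88 association via BLA complementation; 0% = DMSO vehicle wells and 100% = clavulanate BLA inhibitor wells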
BLA counter-1: counter-screen for TLR9-MyD88 inhibitors: non-selective beta-lactamase inhibitors; shares compounds with TLR9-MyD88 inh; CHO-BLA cells, CCF4 FRET ratio, BLA reporter; inhibition, % at 4.98 µM; actives 7% (n = 680);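 active means mean inhibition above a 50% cutoff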;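 further: counterscreen of TLR9-MyD88 hits on CMV-driven BLA in CHO-K1 cells; 0% = DMSO alone and 100% = clavulanate blocking BLA; higher means less blue over green ratio so more BLA blockade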
TLR9 CHO tox: CHO cell toxicity counter-screen for TLR9-MyD88 inhibitors | inhibition, % at 4.98 µM | actives 39% (n = 680) | AID 588336 | TLR9-MyD88 CHO cells cytotoxicity, luminescence | shares compounds with TLR9-MyD88 inh; in the data active means inhibition above about 11%
NOD2-RIPK2 conf: NOD2-RIPK2 interaction inhibition confirmed; shares compounds with NOD2-RIPK2 inh; CHO cells, NOD2-RIPK2 BLA complementation, CCF4 FRET; inhibition, % at 4.98 µM; actives 70% (n = 1,200);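 active means mean inhibition across replicates above a set limit taken from the earlier primary screen, cut at about 21% in these data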;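 further: 0% = DMSO-only wells and the high end = clavulanate BLA-blocked wells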
BLA counter-2: NOD2-RIPK2 counterscreen BLA reporter activity; shares compounds with NOD2-RIPK2 inh; actives 57% (n = 1,200); inhibition, % at 4.98 µM; CHO BLA reporter, CCF4 FRET ratio;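 active means mean inhibition above the low-control mean inhibition plus three low-control SD, cut at about 11% in these data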;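 further: 0% = DMSO only wells and 100% = clavulanate high control wells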
Starred values were filed as active, the others as inactive. A selection: hits, their analogues and other compounds. The true share with any hit is near 1.5%.

For Cc1cccc(-n2c(N)c(-c3nc4ccccc4n3C)c3nc4ccccc4nc32)c1 the results were B2AR ag 9, NTR1 ag 0, ABHD5-PLIN5 inh 2, TLR4 MyD88 comp 21, TLR9-MyD88 inh 18 and NOD2-RIPK2 inh 14.
For O=C(O)Cn1cc(/C=C/[N+](=O)[O-])c2ccccc21 the results were B2AR ag 3, NTR1 ag 1, ABHD5-PLIN5 inh 15, TLR4 MyD88 comp -4, TLR9-MyD88 inh -7 and NOD2-RIPK2 inh -8.
Cc1cc(Cl)n2c(nc3ccccc32)c1C#N was read as B2AR ag 99*, ABHD5-PLIN5 inh 5, TLR4 MyD88 comp 45*, TLR9-MyD88 inh -4, NOD2-RIPK2 inh 23*, TLR4 MyD88 cnf 52*, BLA inh HeLa 56*, NOD2-RIPK2 conf 86* and BLA counter-2 63*.
O=c1oc2ccccc2cc1-c1nc2c(s1)CCc1ccccc1-2 was read as B2AR ag -2, NTR1 ag 8, ABHD5-PLIN5 inh -5, TLR4 MyD88 comp 31*, TLR9-MyD88 inh 49*, NOD2-RIPK2 inh 40*, TLR4 MyD88 cnf 47*, BLA inh HeLa 81*, TLR9-MyD88 conf 51*, BLA counter-1 58*, TLR9 CHO tox -2, NOD2-RIPK2 conf 69* and BLA counter-2 79*.
`CCOC(=O)C1=C(CSc2nc(-c3ccccc3)ccc2C#N)OC(N)=C(C#N)C1c1cccnc1` (centres undefined) gave B2AR ag -50, NTR1 ag -3, ABHD5-PLIN5 inh 5, TLR4 MyD88 comp 27*, TLR9-MyD88 inh 14, NOD2-RIPK2 inh 21*, TLR4 MyD88 cnf 6, BLA inh HeLa 15, NOD2-RIPK2 conf 26* and BLA counter-2 37*.
For O=C(/C=C/N1CCOCC1)c1cc2ccccc2o1 the results were B2AR ag -5, NTR1 ag -1, ABHD5-PLIN5 inh -3, TLR4 MyD88 comp -2, TLR9-MyD88 inh -1 and NOD2-RIPK2 inh 2.
Screening O=C(CCN1C(=O)c2ccccc2S1(=O)=O)Nc1ccccc1 returned B2AR ag 4, NTR1 ag -2, ABHD5-PLIN5 inh -10, TLR4 MyD88 comp -1, TLR9-MyD88 inh -5 and NOD2-RIPK2 inh -2.
For O=c1oc2cc(O)ccc2cc1-c1nc2c(s1)CCc1ccccc1-2 the results were ABHD5-PLIN5 inh -5, TLR4 MyD88 comp 52*, TLR9-MyD88 inh 47*, NOD2-RIPK2 inh 44*, TLR4 MyD88 cnf 69*, BLA inh HeLa 99*, TLR9-MyD88 conf 67*, BLA counter-1 79*, TLR9 CHO tox 2, NOD2-RIPK2 conf 72* and BLA counter-2 85*.
Cc1cccc(C)c1NC(=O)C(c1ccc(C(F)(F)F)cc1)n1c(=O)c(-c2ccccc2)nc2ccccc21 (centres undefined) was read as ABHD5-PLIN5 inh -15 and NOD2-RIPK2 inh -16.
